MITF inh = human MITF inhibition, primary screen; AlphaScreen MITF homodimerization, bead proximity signal; inhibition, % at 2.6 µM; hit rate 0.91% among 650,000; in the data active = inhibition above about 50%;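 also: 0% = vehicle wells with protein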
TEAD-YAP inh = TEAD-YAP interaction inhibition; HEK-TIYL cells, TEAD-Gal4/YAP UAS-luciferase luminescence; inhibition, % at 9.12 µM; hit rate 1.4% among 640,000; AID 1259422; in the data active = inhibition above about 32%;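 also: 0% = median of test compound wells and 100% = reference inhibitor wells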
FBW7 act = activators of human E3 ligase FBW7; AlphaScreen FBW7–phospho-cyclin E peptide binding, activator screen; AID 1259310; Q969H0; hit rate 0.13% among 650,000; normalized activity (activation), % at 26.1 µM; in the data active = normalized activity above about 1.9%;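 also: purified mutant Fbw7 with reduced substrate affinity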
GPR151 activ = activates the human receptor GPR151; Q8TDV0; PathHunter beta-arrestin GPR151 cells, luminescence; activation, % at 11.2 µM; hit rate 1% among 650,000; in the data active = activation above about 4.9%;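 also: 0% = median of compound wells and 100% = cells with positive control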
GPR151 confirm = confirmation of human GPR151 activators; AID 1508609; GPR151 PathHunter beta-arrestin cells, luminescence, 90 min; % of EA-reagent control over plate median; shares compounds with GPR151 activ; activation, % at 11.2 µM; 6,700 tested, under 10 active;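 active = mean percent activation across replicates above the confirmation screen cutoff of 4.91%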
GPR119 ag = counter-screen for GPR151 activators: effect on human GPR119; activation, % at 11.2 µM; hit rate 0.3% among 6,700; shares compounds with GPR151 activ; AID 1508611; GPR119 PathHunter beta-arrestin cells, luminescence, 90 min; 0 = compound-well median, 100 = enzyme-acceptor control;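 active = mean percent activation in the counterscreen above 29.09%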;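 also: counterscreen on off-target GPR119 to flag nonselective hits from the GPR151 activator screen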
Target sequence (Q8TDV5 whole entry, looked up): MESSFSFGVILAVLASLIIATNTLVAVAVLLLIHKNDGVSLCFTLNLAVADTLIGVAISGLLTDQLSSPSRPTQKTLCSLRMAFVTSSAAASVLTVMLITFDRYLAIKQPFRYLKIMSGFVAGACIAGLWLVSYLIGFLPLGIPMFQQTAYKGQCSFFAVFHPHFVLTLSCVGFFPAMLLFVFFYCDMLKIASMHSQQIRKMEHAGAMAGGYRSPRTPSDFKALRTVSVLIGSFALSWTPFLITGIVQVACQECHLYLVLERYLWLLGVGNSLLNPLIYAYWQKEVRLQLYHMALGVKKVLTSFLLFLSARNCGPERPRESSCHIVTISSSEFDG
An asterisk follows results filed as active; nt = not tested or not shown. A selection: hits, their analogues and other compounds. The true share with any hit is near 3.5%.

SMILES	MITF inh	TEAD-YAP inh	FBW7 act	GPR151 activ	GPR151 confirm	GPR119 ag
C/C=C(\C)CN1CCc2nnc(C(C)NC(=O)c3cccnc3)n2CC1 (stereo not drawn)	1.8	1.7	-0.1	-0.5	nt	nt
O=C(CCc1c[nH]c2ccccc12)OCc1nnc(-c2ccccc2)o1	17.9	6.6	0.2	1.8	nt	nt
O=C(Nc1ccc2nsnc2c1)N1CCCCCC1	-9.0	-41.6	-0.1	6.1*	-0.5	-3.8
O=C(c1ccccc1)N1CCN(Cc2cccc(Oc3ccccc3)c2)CC1	48.8	-5.0	-0.2	0.1	nt	nt
O=C(COc1ccc(C(=O)c2ccccc2)cc1)Nc1nc2ccccc2[nH]1	-10.6	7.2	-0.1	3.2	nt	nt
CCOc1ccc(Br)cc1/C=N\NC(=O)c1cc(C)[nH]n1	20.1	-0.6	0.2	7.1*	-0.3	13.6
O=C(O)C1Nc2ccc3ccccc3c2C2C=CCC12 (stereo not drawn)	23.9	-1.8	0.0	0.4	nt	nt
COc1cccc(CN2CCCCC2)c1	-4.8	0.6	-0.2	-0.3	nt	nt
CCc1nc(SCC(=O)N2CCOCC2)c2c(C)c(C)sc2n1	-0.2	0.3	-0.1	-0.5	nt	nt
O=C1CC(c2ccc(Cl)cc2)CC2=C1C(c1cc3c(cc1Br)OCO3)Nc1ccccc1N2 (stereo not drawn)	3.5	2.7	0.1	9.0*	-0.5	-3.2
O=C(Nc1cccc(C(F)(F)F)c1)Nc1nnc(N2CCCCCC2)s1	6.0	-2.5	0.0	5.2*	-0.7	-3.9
O=S(=O)(NCc1ccncc1)c1ccc(I)cc1	-7.0	39.8*	0.1	9.7*	0.9	10.9
CCCC1(C(=O)OC)NC(c2ccc(N(C)C)cc2)C2C(=O)N(C)C(=O)C21 (stereo not drawn)	-5.9	-3.9	0.2	3.7	nt	nt
Cc1ccoc1C(=O)NCC1Cc2cc(-c3cnccn3)cc(Cl)c2O1 (stereo not drawn)	5.8	7.0	0.1	2.2	nt	nt
CC(C(=O)O/N=C(\N)c1ccncc1)c1ccc([N+](=O)[O-])cc1 (stereo not drawn)	15.9	5.9	0.5	21.4*	-0.4	-1.1
CCN(C(=O)c1cccc(C)c1[N+](=O)[O-])c1ccccc1	0.5	11.5	0.2	-1.1	nt	nt
CCOC(=O)CC(=O)CSc1nc(N)c2c3c(sc2n1)CCCC3	9.7	-16.5	0.1	-1.8	nt	nt
O=C(COC(=O)c1cc(=O)c2ccccc2o1)Nc1ccc2c(c1)CCC2	-3.7	5.6	0.0	0.6	nt	nt
O=c1c2cc(-c3ccccc3)sc2ncn1-n1cccc1	9.0	-68.5	0.5	7.7*	-0.1	2.9
CCCNc1nc(Nc2nc3ccccc3n2C)nc2c1ncn2-c1ccsc1	2.8	7.8	-0.2	-1.2	nt	nt
CC(=O)Nc1cccc(NC(=O)C(C)C)c1	-4.8	-3.0	0.2	-1.6	nt	nt
COCCCn1c(=O)[nH]c2ncc(-c3cc(OC)c(OC)c(OC)c3)nc21	9.2	-9.8	-0.6	6.0*	-0.2	8.8
Cc1ccc(/C=C/C(=O)NCc2ccc(S(N)(=O)=O)cc2)o1	5.2	-5.6	-0.6	6.3*	-0.5	-4.5
O=C1c2ccccc2C(=O)N1CCOc1ccc(Br)cn1	-3.2	-2.4	0.1	6.0*	0.0	0.4
Cc1n[nH]c(=S)n1/N=C/c1ccc(F)cc1	2.5	9.6	0.0	5.4*	-1.5	-15.0
SMILES	MITF inh	TEAD-YAP inh	FBW7 act	GPR151 activ	GPR151 confirm	GPR119 ag
CCOc1cc(CN2CCc3nnc(C(NS(C)(=O)=O)C(C)C)n3CC2)ccc1O (stereo not drawn)	-2.7	-2.8	-0.1	8.1*	0.2	1.6
CC1=C/C(=N\OS(=O)(=O)c2ccccc2)C(C(C)C)=CC1=O	19.9	-8.6	-0.1	8.5*	0.4	20.1
O=C(CSc1nc2ccccc2c(=O)n1CCc1ccccc1)c1ccc(Br)cc1	-3.6	-6.7	-0.1	-1.0	nt	nt
Cc1[nH]c2ccccc2c1CCNC(=O)/C(=C/c1ccccc1)NC(=O)c1ccccc1Cl	-5.7	20.5	-0.1	0.3	nt	nt
COc1ccc(C2C(=O)c3ccccc3C2=O)cc1	7.1	-3.6	-0.2	-1.4	nt	nt
COc1ccc(C(=O)Oc2cc(N)n(S(=O)(=O)c3ccc(C)cc3)n2)cc1OC	8.3	4.5	0.0	6.3*	0.5	10.5
CCCCN(CC)S(=O)(=O)c1cc(C(=O)Nc2ccc(Br)cc2)ccc1F	-2.2	31.0	0.0	-0.3	nt	nt
Cc1c(Cl)ccc(S(=O)(=O)N2CCCC(C)C2)c1Cl (stereo not drawn)	-2.0	9.7	0.0	-0.3	nt	nt
COc1ccc(C2Nc3ccccc3NC3=C2C(=O)CC(c2ccc(Cl)cc2)C3)cc1OC (stereo not drawn)	3.0	-1.1	-0.1	2.0	nt	nt
CC(NC(=O)/C=C/c1ccco1)c1ccccc1 (stereo not drawn)	9.2	2.5	0.0	5.1*	0.3	14.8
O=C1OC(c2cc(Cl)ccc2Cl)=N/C1=C\c1cccc(Br)c1	9.7	7.5	0.0	0.3	nt	nt
COc1cc(Nc2nc(Nc3nccc4ccccc34)nc3c2ncn3Cc2ccc(C(F)(F)F)cc2)cc(OC)c1OC	2.3	-2.3	0.0	-0.3	nt	nt
CSc1ccc(CCNCc2c(C(=O)O)c(C)n(Cc3ccc(C)cc3)c2C)cc1	31.9	1.1	0.9	4.6	nt	nt
CCc1cccc(NC(=O)CCC(=O)Nc2cccc(CC)c2)c1	14.3	-3.0	-0.1	7.5*	-0.3	-15.2
CC(NC(=O)c1cnccn1)c1nc(-c2ccc(Cl)cc2)n[nH]1 (stereo not drawn)	-1.2	1.8	-0.1	8.1*	0.5	12.5
COc1ccc([N+](=O)[O-])cc1NC(=O)COC(=O)CC(c1ccccc1)c1ccccc1	4.0	-8.5	-0.3	5.2*	0.3	-4.3
Cc1ccccc1-n1c(SC(C)C)nc2sc3c(c2c1=O)CCC(C(C)(C)C)C3 (stereo not drawn)	-1.0	-8.2	-0.1	-0.2	nt	nt
COc1ccc(-c2nc3ccccc3s2)cc1NC(C)=O	6.9	-42.3	0.0	4.9*	-0.3	-5.7
O=C(COc1ccccc1Cl)Nc1ccccc1N1CCCC1	4.0	-3.5	-0.1	1.1	nt	nt
Cc1cc(NC(=O)c2ccccc2Cl)ncc1NC(=O)C(C)C	10.0	-33.5	0.1	-3.8	nt	nt
COc1ccc(Cc2nc(SCC(=O)Nc3cccc(C(=O)OC(C)C)c3)n[nH]2)cc1	9.0	-2.4	0.1	5.8*	-0.4	0.8
CS(=O)(=O)N1CCN(C(=O)c2ccc(Cl)cc2)CC1	15.4	1.8	0.2	7.8*	1.0	11.2
O=C(O)c1cnc2c(ccc3[nH]snc32)c1=O	27.9	-4.5	-0.3	-4.9	nt	nt
Cc1ccccc1C1C2=C(Nc3ncnn31)c1ccccc1OC2c1cccs1 (stereo not drawn)	-9.0	-6.3	0.0	1.0	nt	nt
CCC(Sc1nc2cc3c(cc2c(=O)n1CCCCCC(=O)NCc1ccc(OC)cc1)OCO3)C(=O)NCc1ccco1 (stereo not drawn)	0.1	0.0	0.0	5.0*	-0.6	-3.0
CC(=O)Nc1sc2c(c1C#N)CCN(C(C)=O)C2	-12.3	6.6	-0.1	1.3	nt	nt
O=C(O)c1ccc(/C=N/Nc2nc3ccccc3s2)cc1	4.4	-64.2	-0.1	-8.1	nt	nt
COc1ccc(CNC(=O)CSc2nnc3sc4ccccc4n23)cc1C(=O)O	4.6	4.1	0.0	5.5*	-0.1	4.3
CCOc1ccccc1-c1nnc(SCC(=O)NCc2ccccc2)o1	8.1	1.6	-0.1	6.9*	0.3	10.6
CC(C)C1Oc2ccccc2N(CC(=O)NCCCN2C(C)CCCC2C)C1=O (stereo not drawn)	17.7	11.8	0.1	5.0*	-0.3	-2.8

Assay outcomes: PubChem, The Scripps Research Institute Molecular Screening Center
